These results are taken from ChEMBL document CHEMBL3988442, “University of Dundee, Small-Polar-MMV Screening Library” (2021).

In experiment [1] the target is T1, Aspartate--tRNA(Asp/Asn) ligase (Mycobacterium tuberculosis (strain ATCC 25618 / H37Rv)) (UniProt P9WFW3). Also: in the data most compounds retested in dose-response had high values.
T1 sequence (whole entry): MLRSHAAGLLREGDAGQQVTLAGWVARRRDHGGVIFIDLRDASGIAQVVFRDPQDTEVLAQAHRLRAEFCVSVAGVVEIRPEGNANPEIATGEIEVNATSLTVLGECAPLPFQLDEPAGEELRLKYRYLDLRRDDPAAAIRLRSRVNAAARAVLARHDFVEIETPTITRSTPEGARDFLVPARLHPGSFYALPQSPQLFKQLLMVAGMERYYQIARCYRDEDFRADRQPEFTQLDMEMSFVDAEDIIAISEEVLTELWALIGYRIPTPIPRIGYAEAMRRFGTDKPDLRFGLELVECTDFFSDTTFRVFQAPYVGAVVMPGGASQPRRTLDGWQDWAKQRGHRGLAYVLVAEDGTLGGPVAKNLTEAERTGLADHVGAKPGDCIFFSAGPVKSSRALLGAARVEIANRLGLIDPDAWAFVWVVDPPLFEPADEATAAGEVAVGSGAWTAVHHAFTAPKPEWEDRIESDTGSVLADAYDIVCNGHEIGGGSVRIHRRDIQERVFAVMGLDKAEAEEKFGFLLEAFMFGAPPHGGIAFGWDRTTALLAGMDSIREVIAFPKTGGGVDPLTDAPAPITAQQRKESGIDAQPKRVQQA
Kind of experiment: Assay for Asp RNA synthetase-1 from Mycobacterium tuberculosis. In kind it is functional. The arrangement: scale not given: direction of the effect not stated beside the values. The note with it: 30 µM.

Experiment [2] has as its target Shiga toxin 2 (Escherichia coli O157:H7) (UniProt P09385+P09386). Kind of experiment: E. coli 0.157:H7 Shiga Toxin SOP - stx2 screening assay. In kind it is functional. Also on record: scale not given: direction of the effect not stated beside the values. The note with it: 30 µM.

For the molecule `CNS(=O)(=O)c1cccc(CNc2cc(C(F)(F)F)ccn2)c1`, the Percent Effect in experiment [1] is -2.24%; in experiment [2], 27.2%.

As for `CC1CN=C(N2CCN(C(=O)Nc3nc(-c4ccccc4)ns3)CC2)S1` (centres undefined), the figures for the Percent Effect in experiment [1] and in experiment [2] were 3.62% and -38.1%, respectively.

Regarding `O=C(NCC(=O)N1CCc2ccccc2C1)c1ccoc1`, the results for the Percent Effect in experiment [1] and in experiment [2] were 1.62% and -10.2%, respectively.

With `O=C(N1CCCO1)[C@@]12CCO[C@@H]1CCN(Cc1ccccc1)C2`, the figures for the Percent Effect in experiment [1] and in experiment [2] were -1.34% and -5.88%, respectively.

With `CC(C)N1CCC(Cc2cc(-c3cccc(C(=O)O)c3)ncn2)C1` (centres undefined), the results for the Percent Effect in experiment [1] and in experiment [2] were -2.43% and 2.16%, respectively.

`Cc1cc(N2CCN(Cc3ccccc3)CC(O)C2)cc(C)n1` (centres undefined): the Percent Effect was -5.25% in experiment [1] and -16.3% in experiment [2].

On to `COc1ccccc1CC(=O)NS(C)(=O)=O`, for which the figures for the Percent Effect in experiment [1] and in experiment [2] were -7.77% and 0.472%, respectively.

As to `CC1COCCN1C(=O)c1cccc(OCc2cscn2)c1` (centres undefined), the Percent Effect in experiment [1] is -6.86%; in experiment [2], 0.62%.

With `CC(C)n1ccnc1C1CCN(C(=O)c2cc[nH]n2)CC1`, the Percent Effect in experiment [1] is -0.496%; in experiment [2], 14.3%.

In the case of `COc1cccc(CN2CCN(c3ccc4nncn4n3)C(C)C2)c1` (centres undefined), the values for the Percent Effect in experiment [1] and in experiment [2] were -3.34% and 14.8%, respectively.

Take `c1coc(-c2noc(CN3CCC(c4ccn[nH]4)CC3)n2)c1`: the Percent Effect in experiment [1] came to 0.546%; in experiment [2], 0.0749%.

In the case of `Cc1csc(NC(=O)CN2CCC(c3ccnn3CCO)CC2)n1`, the Percent Effect in experiment [1] was -8.82%; in experiment [2], -16.7%.

As to `Cc1c[nH]c(CN(C)C(=O)C2CC(=O)N(Cc3ccncc3)C2)n1` (centres undefined), the Percent Effect in experiment [1] is 2.33%; in experiment [2], -32.5%.

Regarding `COc1ccc(CN2CCC3(CC2)CCN(CC2CC2)C3=O)cc1`, the Percent Effect in experiment [1] was -4.6%; in experiment [2] it was -2.04%.

On to `O=C(CCc1cscn1)N1CCCC1c1noc(C2CC2)n1` (centres undefined), for which the Percent Effect in experiment [1] was -1.43%; in experiment [2] it was 22.4%.

Regarding `O=C(Nc1cccnc1)[C@H]1C[C@@H]2CN(C(=O)NC3CCCC3)C[C@H]1O2`, the Percent Effect in experiment [1] is 2.61%; in experiment [2], -2.93%.

Consider `Cc1ccc(N2CCCN(C(=O)C(C(C)C)n3cncn3)CC2)nn1` (centres undefined), for which the Percent Effect is -4.34% in experiment [1] and -13.6% in experiment [2].
